From PubChem
TRb-SRC2 inh = qHTS for Inhibitors of the Interaction of Thyroid Hormone Receptor and Steroid Receptor Coregulator 2. Potency, µM (titrated, usually from 106 µM), for the others: top-dose activity change, negative = inhibition, actives largely listed as inhibitors. TRbeta-SRC2 peptide binding, fluorescence polarization; receptor liganded with 1 µM T3. AID 1469, 2008. hit rate 0.065% among 280,000;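 note: plate controls were bound peptide for no effect and peptide without receptor for full effect; nearly all actives have a fitted effect of over 50% in size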
Target sequence (P10828 whole entry, looked up): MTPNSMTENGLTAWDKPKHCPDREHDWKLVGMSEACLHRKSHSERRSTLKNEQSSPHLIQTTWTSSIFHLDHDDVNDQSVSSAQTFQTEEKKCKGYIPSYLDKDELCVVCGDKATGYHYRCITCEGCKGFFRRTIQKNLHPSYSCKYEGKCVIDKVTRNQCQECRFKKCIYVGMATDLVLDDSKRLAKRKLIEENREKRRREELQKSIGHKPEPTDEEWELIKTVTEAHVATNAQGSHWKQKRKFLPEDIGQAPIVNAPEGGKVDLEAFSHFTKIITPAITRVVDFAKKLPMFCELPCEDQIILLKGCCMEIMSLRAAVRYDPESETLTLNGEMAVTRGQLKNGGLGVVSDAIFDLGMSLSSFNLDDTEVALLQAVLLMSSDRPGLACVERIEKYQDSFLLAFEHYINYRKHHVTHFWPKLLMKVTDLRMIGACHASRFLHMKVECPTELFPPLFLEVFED
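Binding of a 20-amino-acid Texas Red SRC2 peptide (20 nM) to TRb ligand-binding domain (0.6 uM) with agonist T3 at 1 uM was followed by fluorescence polarization after a 5 hr room-temperature incubation.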
Tau ThT inhib = qHTS for Inhibitors of Tau Fibril Formation, Thioflavin T Binding | recombinant tau K18 P301L, heparin-induced fibrillization, ThT fluorescence | Potency, µM (top dose mostly 57.4 µM), for the others: at the highest dose activity, negative = inhibition, hits mostly inhibitors | hit rate 2.1% among 270,000; note: nearly all actives have a fitted effect of over 55% in size
Target sequence (P10636 561-689 P618L limits assumed): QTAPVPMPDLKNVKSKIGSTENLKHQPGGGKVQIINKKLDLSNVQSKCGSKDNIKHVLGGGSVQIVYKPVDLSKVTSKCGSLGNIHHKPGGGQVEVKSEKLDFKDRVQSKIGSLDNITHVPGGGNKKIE
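Recombinant human tau K18 fragment […] carrying P301L, 15 uM unlabeled plus 0.24 uM Alexa 594-labeled, was fibrillized with 20 uM heparin in 100 mM sodium acetate pH 7 for 6 hr at 37 C; 30 uM ThT fluorescence read after 1 hr.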
TexasRed fluor = Total Fluorescence Counterscreen for Inhibitors of the Interaction of Thyroid Hormone Receptor and Steroid Receptor Coregulator 2 | Potency, µM (top dose mostly 106 µM), for the others: top-dose fluorescence change, negative = quenching | TRb/SRC2 Texas Red total fluorescence interference | AID 1479, 2009 | hit rate 0.29% among 280,000; active = well fitted curve in either direction with a large enough effect; inconclusive = small, poorly fitted or top-dose-only effect
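Human TRb ligand-binding domain at 0.6 uM with 20 nM Texas Red SRC2 peptide in Tris buffer containing 1 uM T3 and 5% DMSO, incubated with compound 5 h at ambient temperature. Total fluorescence (555/632 nm) calculated as parallel + 2 × perpendicular.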
Tau fluor cs = Counterscreen qHTS for Inhibitors of Tau Fibril Formation, Fluorescence Polarization. tau K18 P301L Alexa594 fluorescence, heparin fibrillization. AID 1463, 2008. Potency, µM (highest dose often 57.7 µM), without a hit: at the highest dose activity change, negative = decrease. hit rate 0.93% among 280,000; note: nearly all actives have a fitted effect of over 55% in size
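Human tau K18 P301L (15 uM unlabeled, 0.24 uM Alexa 594-labeled) in 100 mM sodium acetate pH 7 with 20 uM heparin, 6 hr at 37 C. ThT 30 uM added, 1 hr ambient; Alexa 594 FP and total fluorescence read at 555/632 nm.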
Tau FP inhib = qHTS for Inhibitors of Tau Fibril Formation, Fluorescence Polarization; Microtubule-associated protein tau (Homo sapiens), P10636; K18 P301L tau heparin fibrillization, Alexa594 FP, 6 h; Potency, µM (series often up to 57.7 µM), for the others: at the top dose activity, negative = inhibition, actives largely listed as inhibitors; hit rate 0.39% among 280,000; AID 1468, 2008; note: nearly all actives have a fitted effect of over 55% in size
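Human K18 P301L fragment (15 uM unlabeled plus 0.24 uM Alexa 594-labeled) in 100 mM sodium acetate pH 7 with compound, aggregation induced by 20 uM heparin for 6 hr at 37 C. ThT (30 uM) added for 1 hr, then Alexa 594 FP read.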
RGS12 GoLoco inh = qHTS Assay for Inhibitors of RGS12 GoLoco Motif Activity (Red Fluorophore); Guanine nucleotide-binding protein G(i) subunit alpha-1 (Homo sapiens), P63096; Gai1:RGS12 GoLoco peptide FP, rhodamine, 10 min; Potency, µM (titrated, usually from 61.6 µM), without a hit: at the top dose activity, negative = inhibition, usual class: inhibitors; hit rate 0.44% among 230,000; AID 880, 2007; active = well fitted inhibition curve with a large enough effect, not every such curve was filed as active; inactive = no such curve, though single readings can be large or run the other way; note: nearly all actives have a fitted effect of over 30% in size
Starred values were filed as active, the others as inactive; u = inconclusive; x = not tested or not shown; ! = not active in a repeat; [ ] = another dose, or the depositor's remark. Sampled rows, rich in hits. Any-hit rate of the full collection: about 3.1%. Unless noted, calls come from the whole dose curve; as a rule, active = well fitted curve in the direction sought with a large enough effect; inconclusive = small, poorly fitted or top-dose-only effect, or another doubt; inactive = no such curve, though single readings can be large; an effect the other way counts as inactive or inconclusive. Unless noted, % is set by controls: 0 for no effect and ±100 for the full control effect; potency is the fitted concentration of half-maximal effect.

SMILES	TRb-SRC2 inh	Tau ThT inhib	TexasRed fluor	Tau fluor cs	Tau FP inhib	RGS12 GoLoco inh
CCN(CC)c1cccc(OC2=NS(=O)(=O)c3ccccc32)c1	40µM*	-8%	45µM*[fluorescent]	-15%	5%	x
COc1ccc(CNc2oc(Cc3cccc4ccccc34)nc2C#N)cc1	-11%	-5%	2%	u	-4%	8%
CC(C)n1c(S(=O)(=O)O)nc2ccccc21	3%	-4%	2%	-2%	-4%	4%
Cc1ccc2sc(NNC(=O)c3cc(=O)c4ccccc4o3)nc2c1C	11%	4µM*	-16%	u	-14%	18%
CC(=O)c1c(C)[nH]c(C(=O)Nc2cccc(S(=O)(=O)N(C)c3ccccc3)c2)c1C	-4%	-17%	-4%	14µM*[quencher]	28µM*	9%
COC(=O)C1=C(C)OC(N)=C(C#N)C1c1ccccc1F (centres undefined)	9%	-10%	0%	-7%	1%	3%
CCOC(=O)c1c(C)sc(-c2c(-c3ccccc3)[nH]c3[nH]c(=O)[nH]c(=O)c23)c1O	-11%	u	4%	6.3µM*[quencher]	4%	x
Cc1[nH][nH]c(=O)c1C(c1ccc(-c2ccccc2C(=O)O)o1)c1c(C)[nH][nH]c1=O	u	11µM*	-2%	-8%	u	-18%
COc1cc(/C=C/C(=O)c2c(O)cc(C)oc2=O)ccc1O	2%	u	-2%	-14%	-3%	19%
COc1ccc(C2C(C(=O)c3cccs3)=C(O)C(=O)N2c2nncs2)cc1 (centres undefined)	1%	-9%	1%	-4%	-1%	1.8µM*
CCC(C)NC(=O)c1ccc(-n2c(-c3ccccc3)cc3c2CCCC3)cc1 (centres undefined)	-13%	u	1.8µM*[quencher]	u	-1%	x
Brc1ccc2nc(SCCOc3ccccc3)[nH]c2c1	7%	u	-1%	14µM*[quencher]	28µM*	x
CCC(=O)N1CCc2cc(Br)cc(S(=O)(=O)NCc3cccc(OC)c3)c21	12%	u	-2%	-20%	-5%	x
CCOC(=O)c1c(C)sc(-c2c(-c3ccc(OC)c(F)c3)[nH]c3[nH]c(=O)[nH]c(=O)c23)c1O	7%	0%	-1%	3.5µM*[quencher]	6%	x
Cc1cccc(NC(=O)Cn2c(O)c(N=NC(=O)c3ccncc3)c3ccccc32)c1	9%	u	-1%	-27%	-5%	-5%
CCOc1ccc(CN(CCc2ccc3c(c2)OCO3)Cc2cc(OC)cc(OC)c2)cc1	0%	-17%	0%	-16%	-14%	x
CCCc1nnc(NC(=O)CSc2ncn[nH]2)s1	-6%	3%	0%	11%	8%	7%
O=C(Nc1ccc(F)cc1F)c1cc(-c2ccccc2O)no1	5%	-5%	u	-15%	1%	x
COc1cc(SC#N)ccc1N=Cc1c(C)[nH]n(-c2cccc3ccccc23)c1=O	-13%	7.9µM*	-4%	-17%	u	-19%
O=C(/C=C/c1cccc([N+](=O)[O-])c1)NC(=S)Nc1cccc(NC(=O)c2ccccc2Cl)c1	-5%	u	-3%	u	-2%	7%
Cc1cc(/C=C2\NC(=S)N(C)C2=O)ccc1N1CCCC1	-7%	u	-3%	-28%	u	233%
COC(=O)C1=C(CSc2nc3c(cc2C#N)CN(C)CC3)OC(N)=C(C#N)C1c1ccccc1F (centres undefined)	-3%	18µM*	-3%	u	u	130%
CN(C(=S)Nc1ccc(SC(F)F)cc1)c1ccc(O)cc1	u	2.5µM*	-15%	u	u	-21%
CC(C)OCCCNC(=O)c1ccc(-n2c(-c3ccccc3)cc3c2CCCC3)cc1	-7%	-9%	-1%	u	14µM*	x
CNC(=S)N/N=C(\C)c1ccc(N2CCOCC2)cc1	-5%	u	8%	-18%	-5%	7%
SMILES	TRb-SRC2 inh	Tau ThT inhib	TexasRed fluor	Tau fluor cs	Tau FP inhib	RGS12 GoLoco inh
CCCCn1c(NS(=O)(=O)c2ccccc2)c(S(=O)(=O)c2ccc(C)cc2)c2nc3ccccc3nc21	1%	u	-3%	-8%	-4%	0%
CC1=C(C(=O)Nc2ccc(C)cc2Cl)C2(CCCCC2)OC1=O	-13%	-9%	0.0056µM*[quencher]	-10%	-4%	x
CCOC(=O)C1(C)NC(c2ccccc2F)C2C(=O)N(c3cccc(C(C)=O)c3)C(=O)C21 (centres undefined)	1%	-3%	-9%	-2%	2%	1%
COc1ccccc1N1CSC2=C(C#N)C(c3ccc(SC)cc3)CC(=O)N2C1 (centres undefined)	4%	28µM*	-6%	-24%	u	-32%
Cc1cc(C)cc(N(CCC(=O)Nc2nnc(C3CC3)s2)S(=O)(=O)c2ccc(Cl)cc2)c1	1%	-3%	2%	-9%	2%	0%
COC/C=C/C1=CC2=CC(=O)C(C)(OC(=O)c3cnc4ccccc4n3)C(=O)C2=CN1c1ccccc1 (centres undefined)	-1%[11.2 µM]	13µM*!	-3%[11.2 µM]	u	u	2%[14.2 µM]
CCc1ccc(NC(=O)Cn2c(=O)n(CCCC(=O)NCc3ccc4c(c3)OCO4)c(=O)c3ccccc32)cc1	1%	11%	1%	-14%	-13%	x
Nc1ccccc1SC1CC(=O)N(c2ccc(Cl)c(Cl)c2)C1=O (centres undefined)	-4%	5%	-3%	u	28µM*	8%
COc1cc(CNc2ccc3[nH]c(=O)[nH]c3c2)ccc1OCC(=O)NC(C)(C)C	-7%	14µM*	-4%	u	u	-9%
O=C(C1CCN(C2CCN(Cc3ccc4c(c3)CCO4)CC2)CC1)N1CCCC1	-5%	0%	-1%	6%	-2%	14%
CC1OC2(C)OC(=N)C1(C#N)C(C#N)(C#N)C2c1ccccc1 (centres undefined)	5%	2%	4%	-2%	2%	-15%
O=[N+]([O-])c1ccc(-c2csc(N/N=C/c3cccnc3)n2)cc1	4%	2.2µM*	-4%	u	4%	7%
CCCCN1C(=O)/C(=C/C=C2\N(C)c3ccccc3C2(C)C)SC1=S	-21%	6.3µM*	20%	-11%	u	-46%
CN(C)Cc1cc(O)c(O)c(CN(C)C)c1	x	x	x	x	x	-35%[14.2 µM]
CCCCCC(=O)Nc1nc(C)c(-c2csc(Nc3cc(OC)ccc3OC)n2)s1	9%	16µM*	-2%	11µM*[quencher]	15%	9%
